According to PubChem BioAssay (NCATS):
Where “and” joins values, the source holds several entries; their conditions need not be identical. Equal entries are not always repeated. Records with an inconclusive call do not appear. A call without a number means that no potency is given here. More than one record can exist for a structure, and the calls need not agree. Calls of active or inactive are those of the source. Calls come from the whole dose curve; as a rule, active = well fitted curve in the direction sought with a large enough effect; inconclusive = small, poorly fitted or top-dose-only effect, or another doubt; inactive = no such curve, though single readings can be large; an effect the other way counts as inactive or inconclusive.

Legend:
[1] = P-glycoprotein substrates identified in KB-3-1 adenocarcinoma cell line, qHTS therapeutic library screen (AID 1346986); note: nearly all actives have a fitted effect of over 60% in size;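 note: potency is for cytotoxicity meaning loss of cell viability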
How it was run: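 72 h cell-killing screen, 500 cells/well, CellTiter-Glo luminescence. Paired lines KB-3-1/KB-8-5-11; P-gp dependence checked by tariquidar co-treatment and HEK-293 MDR-19 versus empty-vector cells.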

[2] = P-glycoprotein substrates identified in KB-8-5-11 adenocarcinoma cell line, qHTS therapeutic library screen (AID 1346987); note: nearly all actives have a fitted effect of over 65% in size
How it was run: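 Compounds are pinned in dose-response onto KB-8-5-11 cells (500 cells/well, colchicine-free medium) and left 72 h at 37 degree C. CellTiter-Glo luminescence then yields AC50 values.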

[3] = qHTS of pediatric cancer cell lines to identify multiple opportunities for drug repurposing: Primary screen for DAOY cells (AID 1347090); note: nearly all actives have a fitted effect of over 55% in size
How it was run: (§1)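 Eight- or eleven-point concentration series, 48 h treatment at 37 degrees C in growth media; readout CellTiter-Glo luminescence. Potency and efficacy were taken from the concentration-response curves.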

[4] = qHTS of pediatric cancer cell lines to identify multiple opportunities for drug repurposing: Primary screen for SJ-GBM2 cells (AID 1347091)
How it was run: as §1

[5] = qHTS of pediatric cancer cell lines to identify multiple opportunities for drug repurposing: Primary screen for BT-37 cells (AID 1347094)
How it was run: (§2)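 Quantitative HTS format: each compound titrated (MIPE 11 points from 0.78 nM, NPC 8 points from 0.59 nM) onto cells plated 5 hours earlier. After 48 h at 37 degrees C, CellTiter-Glo luminescence was recorded.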

[6] = qHTS of pediatric cancer cell lines to identify multiple opportunities for drug repurposing: Primary screen for NB-EBc1 cells (AID 1347095)
How it was run: as §2

[7] = qHTS of pediatric cancer cell lines to identify multiple opportunities for drug repurposing: Primary screen for Saos-2 cells (AID 1347097); note: nearly all actives have a fitted effect of over 40% in size
How it was run: as §2

[8] = qHTS of pediatric cancer cell lines to identify multiple opportunities for drug repurposing: Primary screen for SK-N-SH cells (AID 1347098); note: nearly all actives have a fitted effect of over 65% in size
How it was run: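 Cells (500-1,000/well) rested 5 h, then received compounds for 48 h; metabolically active cells were measured by CellTiter-Glo luminescence. Final concentrations spanned up to 46 µM (MIPE, 11-point) or 0.59 nM-46 µM (NPC, 8-point) in primary screens, 11-point in follow-ups.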

[9] = qHTS of pediatric cancer cell lines to identify multiple opportunities for drug repurposing: Primary screen for TC32 cells (AID 1347089); note: nearly all actives have a fitted effect of over 60% in size
How it was run: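 Luminescent CellTiter-Glo read-out of metabolically active TC32 cells after 48 h compound exposure. Primary: MIPE 11-point, 0.78 nM–46 µM; NPC 8-point, 0.59 nM–46 µM. Confirmatory: 11-point dilutions.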

[10] = qHTS of pediatric cancer cell lines to identify multiple opportunities for drug repurposing: Primary screen for A673 cells (AID 1347092); note: nearly all actives have a fitted effect of over 45% in size
How it was run: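 A673 cells (500-1,000 cells/well in growth media) were pre-incubated 5 h at 37 degrees C, then exposed to compounds for 48 h. Viability was read as CellTiter-Glo luminescence; concentration-response curves came directly from the primary screen.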

[11] = qHTS of pediatric cancer cell lines to identify multiple opportunities for drug repurposing: Primary screen for SK-N-MC cells (AID 1347093)
How it was run: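 Metabolically active cells were quantified by ATP-dependent luminescence (CellTiter-Glo, 15 min at room temperature) following 48 h treatment. Cells had been plated at 500-1,000 per well and settled for 5 h beforehand.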

[12] = qHTS of pediatric cancer cell lines to identify multiple opportunities for drug repurposing: Primary screen for U-2 OS cells (AID 1347096); note: nearly all actives have a fitted effect of over 50% in size
How it was run: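 Cells (500-1,000/well) in growth media were settled 5 h at 37 degrees C, then given compounds for 48 h. Viability was read as CellTiter-Glo luminescence. Primary runs used MIPE at 11 points (0.78 nM-46 µM) and NPC at 8 points (0.59 nM-46 µM); follow-ups used 11 points.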

[13] = NS1 protein of Zika virus - qHTS assay to identify small molecule inhibitors in human HEK 293 cells (AID 1347053); note: nearly all actives have a fitted effect of over 55% in size
How it was run: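 Read-out is a two-antibody TR-FRET for ZIKV NS1, normalized between uninfected cells and infected cells. Compound added 1 h before MR766 infection at MOI 0.5; human HEK 293 cells incubated 24 h, 37 C.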
Potency is the fitted concentration of half-maximal effect.

Row | SMILES | Potency [1] | Potency [2] | Potency [3] | Potency [4] | Potency [5] | Potency [6] | Potency [7] | Potency [8] | Potency [9] | Potency [10] | Potency [11] | Potency [12] | Potency [13]
1 | COC(=O)Nc1ccc(-c2nc(N3CCOCC3)c3cnn(C4CCN(C(=O)OC)CC4)c3n2)cc1 | 1.64 µM (active) | 469 nM (active) and 1.46 µM (active) | 1.87 µM (active) | 4.69 µM (active) | 0.122 µM (active) | 8.3 nM (active) | 2.96 µM (active) | 0.0192 µM (active) | – | – | – | – | –
2 | CNC(=O)c1cc(Oc2ccc(NC(=O)Nc3ccc(Cl)c(C(F)(F)F)c3)c(F)c2)ccn1 | 18.4 µM (active) | inactive and 16.4 µM (active) | 5.9 µM (active) | 8.33 µM (active) | 21.7 µM (active) | 5260 nM (active) | 16.6 µM (active) | – | inactive | 18.7 µM (active) | 2.96 µM (active) | 23.5 µM (active) | –
3 | CCC=CC[C@H]1C(=O)CC[C@@H]1CC(=O)OC | inactive | inactive | inactive | inactive | inactive | – | inactive | 19.2 µM (active) | inactive | inactive | inactive | inactive | –
4 | CSc1cccc(Nc2ncc3cc(-c4c(Cl)cccc4Cl)c(=O)n(C)c3n2)c1 | 2.06 µM (active) | inactive and 1.3 µM (active) | – | 0.418 µM (active) | – | 372 nM (active) | 0.118 µM (active) | inactive | inactive | – | – | – | –
5 | CCC(=O)N1CCN(c2ccc(-n3c(=O)ccc4cnc5ccc(-c6cnc7ccccc7c6)cc5c43)cc2C(F)(F)F)CC1 | 0.075 µM (active) | 41.8 nM (active) and 133 nM (active) | – | 0.0187 µM (active) | 0.0217 µM (active) | 66.2 nM (active) | – | – | 73.9 nM (active) | 0.0118 µM (active) | 0.0053 µM (active) | – | –
6 | CN(C)CCN(Cc1ccc(Cl)cc1)c1ccccn1 | – | inactive | 29.6 µM (active) | inactive | inactive | – | inactive | – | inactive | 18.7 µM (active) | 10.5 µM (active) | inactive | inactive
7 | CCN1CCN(c2ccc(Nc3cc(N(C)C(=O)Nc4c(Cl)c(OC)cc(OC)c4Cl)ncn3)cc2)CC1 | – | inactive and 16.4 µM (active) | inactive | 18.7 µM (active) | inactive | 20900 nM (active) | – | inactive | inactive | inactive | – | inactive | inactive
8 | CC[C@H](C=C[C@@H](C)[C@H]1CC[C@H]2[C@@H]3CC=C4C[C@@H](O)CC[C@]4(C)[C@@H]3CC[C@]12C)C(C)C | – | inactive | inactive | inactive | inactive | inactive | inactive | inactive | inactive | inactive | – | inactive | inactive
9 | Cc1cnc(-c2cc(N3CCN(C(=O)CCS(C)(=O)=O)CC3)ncc2Cl)c(C)c1 | – | inactive | inactive | inactive | – | inactive | inactive | – | inactive | 4.69 µM (active) | 16.6 µM (active) | inactive | inactive
10 | O=C(O)C1=CO[C@@H](O[C@@H]2O[C@H](CO)[C@H](O)[C@H](O)[C@H]2O)[C@@H]2C(CO)=CC[C@H]12 | – | inactive | inactive | inactive | inactive | inactive | – | 21.5 µM (active) | inactive | inactive | inactive | inactive | inactive
11 | CN1CC(=O)NC1=NC(=O)Nc1cccc(Cl)c1 | – | inactive | inactive | inactive | inactive | – | – | 8.57 µM (active) | inactive | inactive | – | inactive | inactive
12 | CON(C)C(=O)N1N=C(c2cc(F)ccc2F)S[C@]1(CCCN)c1ccccc1 | – | 14.8 nM (active) | 0.0015 µM (active) | 0.001 µM (active) | inactive | 1 nM (active) | 0.001 µM (active) | – | 4.7 nM (active) | 0.001 µM (active) | 0.001 µM (active) | inactive | 14.8 µM (active)
13 | NS(=O)(=O)c1cc(Cl)c(Cl)c(S(N)(=O)=O)c1 | – | inactive | inactive | inactive | inactive | – | inactive | inactive | inactive | inactive | inactive | inactive | inactive
14 | CC(=O)N1CCN(c2ccc(OCc3nn(C)c(C)c3-c3cccc4c(CCCOc5cc(C)c(Cl)c(C)c5)c(C(=O)O)n(Cc5cccnc5)c34)cc2)CC1 | – | inactive | 18.7 µM (active) | 23.5 µM (active) | 24.3 µM (active) | – | 18.7 µM (active) | – | inactive | 14.8 µM (active) | 4.18 µM (active) | inactive | inactive
15 | CC1(C)[C@H]2CC[C@]3(C)[C@@H](C(=O)C=C4[C@@H]5C[C@@](C)(C(=O)O)CC[C@]5(C)CC[C@]43C)[C@@]2(C)CC[C@@H]1O | – | inactive | inactive | inactive | – | – | inactive | inactive | inactive | inactive | inactive | inactive | inactive
16 | N#Cc1c(N(CC(=O)O)CC(=O)O)sc(C(=O)O)c1CC(=O)O | – | inactive | inactive | inactive | inactive | inactive | inactive | inactive | inactive | inactive | inactive | inactive | inactive
17 | NC[C@H]1O[C@H](O[C@@H]2[C@@H](O)[C@@H](O[C@H]3O[C@H](CO)[C@@H](O)[C@H](N)[C@@H]3O)[C@H](N)C[C@@H]2N)[C@H](O)[C@@H](O)[C@H]1O | – | inactive | inactive | inactive | – | inactive | inactive | – | inactive | inactive | – | inactive | inactive
18 | Cc1cc2nc3c(=O)[nH]c(=O)nc-3n(CC(O)C(O)C(O)CO)c2cc1C (stereo not given) | – | inactive | inactive | inactive | inactive | inactive | inactive | – | inactive | – | 29.6 µM (active) | inactive | inactive
19 | OC[C@H]1O[C@@H](O[C@H]2[C@@H](O)[C@@](O)(CO)O[C@@H]2CO)[C@H](O)[C@@H](O)[C@@H]1O | – | inactive | inactive | inactive | inactive | inactive | inactive | inactive | inactive | inactive | inactive | inactive | inactive
20 | CC[C@H](C)C(=O)O[C@H]1C[C@H](O)C=C2C=C[C@H](C)[C@H](CC[C@@H](O)C[C@@H](O)CC(=O)O)[C@H]21 | – | inactive | inactive | inactive | – | inactive | – | inactive | inactive | inactive | inactive | inactive | inactive
21 | N[C@@H](CC(=O)N1CCn2c(nnc2C(F)(F)F)C1)Cc1cc(F)c(F)cc1F | – | inactive | inactive | inactive | inactive | – | – | – | inactive | inactive | – | inactive | inactive
22 | CC=C1C2C=C(C)CC1(N)c1ccc(=O)[nH]c1C2 (stereo not given) | – | inactive | inactive | inactive | inactive | inactive | inactive | inactive | inactive | inactive | – | inactive | inactive
23 | CC(C)c1c(C(=O)Nc2ccccc2)c(-c2ccccc2)c(-c2ccc(F)cc2)n1CC[C@H](O)C[C@@H](O)CC(=O)O | – | inactive | 11.8 µM (active) | 16.6 µM (active) | – | – | 6.62 µM (active) | – | inactive | 18.7 µM (active) | 23.5 µM (active) | 18.7 µM (active) | inactive
24 | CS(=O)(=O)c1ccc(C2=C(c3ccccc3)C(=O)OC2)cc1 | – | inactive | inactive | inactive | inactive | inactive | inactive | – | inactive | inactive | inactive | inactive | inactive
25 | Cc1ccc(NC(=O)Nc2cc(C(F)(F)F)ccc2F)cc1Nc1ccc2c(c1)NC(=O)C2=Cc1ccc[nH]1 | – | 10500 nM (active) | 14.8 µM (active) | 10.5 µM (active) | – | 11800 nM (active) | 20.9 µM (active) | 30.4 µM (active) | inactive | 7.43 µM (active) | – | 23.5 µM (active) | inactive
26 | CN1CCN2c3ncccc3Cc3ccccc3C2C1 (stereo not given) | – | inactive | inactive | inactive | inactive | inactive | – | inactive | inactive | – | inactive | inactive | inactive
